What is called inhibition is the change of the read-out against control, counted positive when it falls.

Each structure is given as a SMILES string. Calls of active or inactive are those of the source.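 The calls were made as follows, unless noted: active = visually confirmed hit in the image check and inhibition above 20%; inconclusive = visually confirmed hit but inhibition not above 20%; inactive = no visual hit in the image check.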

Consider 13 compounds from PubChem BioAssay.

Assay [1] can be described thus: inhibitors of TNFa-induced NFkB p65 translocation, primary screen, imaging, HUVEC, MLSMR starter and 10KST1 sets (AID 438;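 active = inhibition above 20% together with a positive visual image hit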;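 also: compound added about 3h40 before a 20 min TNFalpha stimulation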;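 as to inhibition: signal is the nuclear over cytoplasmic p65 intensity ratio per well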). As to conditions: HUVEC TNFa-induced p65 nuclear translocation; cell count: measured here: nuclei count (cytotoxicity indicator), at 2.08 µM; inhibition: at 2 µM, stronger effect = higher value, 0% TNFa-plus-vehicle, 100% no-TNFa wells.
Assay [2] in a line: reduction of polyQ htt aggregates in cells – imaging, exon1htt(103Q)mCFP cells, high-content imaging, primary screen (AID 483;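 active = visual image review flags a hit and inhibition of aggregation exceeds 20%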;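 also: compound exposure lasted 3 days before fixation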;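 as to nuclei count: percent of the per-plate median nuclei count of sample wells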). The note with it: exon1htt(103Q)mCFP cell line, aggregate imaging, at 2 µM; inhibition of aggregation: stronger effect = higher value; nuclei count: measured here: cell count, toxicity.
A short description of assay [3]: endothelial E-selectin expression blockers – imaging, HUVEC, immunofluorescence, MLSMR starter and 10KST1 sets, primary screen (AID 487).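 As to inhibition: signal is fraction of cell area covered by stained E-selectin grains.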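 As to nuclei count: 100% = median nuclei count of all wells on the same plate.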 The note with it: HUVEC TNFalpha-induced E-selectin immunofluorescence imaging, at 2 µM; inhibition: stronger effect = higher value; nuclei count: measured here: cell number, toxicity.
Assay [4] concerns the target Voltage-gated potassium channel subunit beta-2 (Rattus norvegicus) (UniProt P62483). Description: inhibitors of rat Kvbeta2 reductase activity – biochemical, NADPH fluorescence, primary screen (AID 622;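 active = fluorescence slope higher than the sample average by over 3 SD, cut at about -0.22 in these data, passing the limit was not always enough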;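 also: slope of raw intensity against log time taken from 70 to 1610 s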). As to conditions: recombinant KvBeta, 4-cyanobenzaldehyde reduction, at 10 µM, stronger effect = higher value.
The target is the same in assay [5]. Description: enhancers of rat Kvbeta2 NADPH turnover – biochemical, NADPH fluorescence, primary screen (AID 623;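 active = NADPH fluorescence slope more negative than the mean of all samples by about 3 SD, 99.7% confidence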;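 also: fluorescence intensity change per second fitted from 20 to 320 s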). The note with it: Recombinant KvBeta, NADPH fluorescence decrease slope, 10 min; at 10 µM; stronger effect = lower value.
Assay [6] concerns the target Alpha-2C adrenergic receptor (Homo sapiens) (UniProt P18825). Description: compounds altering alpha2C-coupled GIRK flux – cell-based, HEK293 alpha2C/GIRK1/2, thallium flux, primary screen (AID 624;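 active = fluorescence slope after compound addition differing from the mean of all screened samples at 99.7% confidence, in either direction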;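 also: slope of fluorescence ratio to pre-addition baseline per second over 15 to 24 s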). As to conditions: thallium flux BTC fluorescence, at 10 µM, actives lie on both sides.
Assay [7] is described as follows: blockers of RIG-like receptor reporter activation – cell-based, Sendai virus stimulus, luciferase, 10K MLSCN set, TLR/RLR signaling modifier project, primary screen (AID 602276;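 active = inhibition at or above 50% at 10 µM; inactive = inhibition below 50%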;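 also: firefly luciferase from ISG56 promoter only with Renilla not read in this screen; 0% = Sendai virus plus DMSO and 100% = medium plus DMSO without virus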). The note with it: HEK293 RL24 IRF3 luciferase reporter, at 10 µM, stronger effect = higher value. (In general: A reporter such as luciferase makes a cellular process visible.)
Assay [8] in a line: TLR3 IRF3 reporter activation blockers – cell-based, poly I:C stimulus, luciferase, 10K MLSCN set, primary screen (AID 602277;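 active = inhibition of the reporter signal at or above 50%; inactive = inhibition below 50%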). The note with it: HEK293-TLR3 RL24 IRF3 luciferase reporter, at 10 µM, stronger effect = higher value.

Sequence of Alpha-2C adrenergic receptor (Homo sapiens) (P18825 whole entry, looked up): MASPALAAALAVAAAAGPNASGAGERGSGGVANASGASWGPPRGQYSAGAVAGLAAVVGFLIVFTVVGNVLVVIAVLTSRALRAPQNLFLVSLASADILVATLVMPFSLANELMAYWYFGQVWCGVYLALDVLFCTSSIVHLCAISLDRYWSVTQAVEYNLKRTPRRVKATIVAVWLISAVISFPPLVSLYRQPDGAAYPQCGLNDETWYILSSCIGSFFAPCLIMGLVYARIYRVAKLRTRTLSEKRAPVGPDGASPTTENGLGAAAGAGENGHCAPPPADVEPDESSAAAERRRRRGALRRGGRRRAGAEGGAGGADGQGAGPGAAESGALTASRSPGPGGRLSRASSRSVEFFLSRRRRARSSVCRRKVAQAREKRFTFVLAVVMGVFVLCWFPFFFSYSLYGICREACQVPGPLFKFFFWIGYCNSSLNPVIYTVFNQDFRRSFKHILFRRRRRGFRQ
Sequence of Voltage-gated potassium channel subunit beta-2 (Rattus norvegicus) (P62483 whole entry, looked up): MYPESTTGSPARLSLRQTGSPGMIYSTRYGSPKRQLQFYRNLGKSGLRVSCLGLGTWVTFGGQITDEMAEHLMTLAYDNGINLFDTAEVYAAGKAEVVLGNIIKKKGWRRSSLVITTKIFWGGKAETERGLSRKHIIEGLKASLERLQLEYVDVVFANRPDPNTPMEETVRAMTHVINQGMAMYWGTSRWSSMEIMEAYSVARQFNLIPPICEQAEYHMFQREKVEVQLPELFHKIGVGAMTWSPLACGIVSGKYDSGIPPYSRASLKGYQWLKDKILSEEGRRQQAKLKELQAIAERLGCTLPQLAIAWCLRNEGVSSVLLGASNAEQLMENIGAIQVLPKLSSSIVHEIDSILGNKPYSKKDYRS

For `CCOC(=O)CC1=C(C(=O)OCC)C(c2ccc(C)o2)C(C#N)=C(N)O1` (stereo not drawn), the cell count in assay [1] was 339. The inhibition in assay [1] was -16.4% (inactive); in assay [3] it was -46.5% (inactive); in assay [7], 3.2% (inactive); in assay [8], 8.99% (inactive). For the same compound, the inhibition of aggregation in assay [2] was 15.3% (inactive). The nuclei count in assay [2] is 91.9%; in assay [3] it was 94.7%. Further, the fluorescence slope in assay [4] is -0.625 (inactive). In addition, the NADPH fluorescence slope in assay [5] was 3.1e-06 (inactive). For the same compound, the slope in assay [6] is 0.00603 (inactive).
For the compound `Cc1ccc(NC(=O)CN(c2ccc3c(c2)OCO3)S(=O)(=O)c2c(C)n[nH]c2C)cc1`, the cell count in assay [1] was determined as 768. The inhibition in assay [1] was -12.5% (inactive); in assay [3] it was -39.7% (inactive); in assay [7] it was 6.09% (inactive); in assay [8], 17.9% (inactive). Further, in assay [2], the inhibition of aggregation is -29.4% (inactive). The nuclei count was 108% in assay [2] and 101% in assay [3]. The fluorescence slope in assay [4] is -0.42 (inactive). Moreover, in assay [5], the NADPH fluorescence slope was -5.2e-05 (inactive). For the same compound, in assay [6], the slope is 0.00614 (inactive).
Regarding `COC(=O)CCSCc1cn2cc(Cl)ccc2n1`, the cell count in assay [1] came out at 373. Besides, the inhibition in assay [1] is 2.8% (inactive); in assay [3], -85.2% (inactive); in assay [7] it was 18.6% (inactive); in assay [8], 56.9% (active). In addition, the inhibition of aggregation in assay [2] was -26.9% (inactive). Moreover, the nuclei count in assay [2] is 103%; in assay [3], 112%. The fluorescence slope in assay [4] was -0.509 (inactive). The NADPH fluorescence slope in assay [5] was -1.7e-05 (inactive). The slope in assay [6] is 0.00629 (inactive).
As to `CCOC(=O)c1ccc2nc(C)c3c(c2c1)OC(C)C3` (stereo not drawn), in assay [1], the cell count was found to be 308. The inhibition is -13% (inactive) in assay [1], 9% (inactive) in assay [3], -5.44% (inactive) in assay [7] and 20.2% (inactive) in assay [8]. In addition, the inhibition of aggregation in assay [2] is 1.1% (inactive). The nuclei count was 94.2% in assay [2] and 122% in assay [3]. In addition, the fluorescence slope in assay [4] was -0.349 (inactive). In assay [5], the NADPH fluorescence slope was 1.7e-05 (inactive). In addition, the slope in assay [6] is 0.00348 (inactive).
In the case of `Cn1c(=O)n(CCN2CCOCC2)c(=O)c2c1nc1n2CCN1c1ccccc1`, in assay [1], the cell count was determined as 362. Also, the inhibition in assay [1] is 14% (inactive); in assay [3] it was -33.7% (inactive); in assay [7], -6.67% (inactive); in assay [8], 3.62% (inactive). For the same compound, the inhibition of aggregation in assay [2] was 27.9% (inactive). Moreover, the results for the nuclei count in assay [2] and in assay [3] were 98.5% and 132%, respectively. Further, the fluorescence slope in assay [4] is -0.564 (inactive). Besides, the NADPH fluorescence slope in assay [5] was 2.6e-05 (inactive). For the same compound, the slope in assay [6] was 0.00592 (inactive).
In the case of `COc1cccc(Oc2cnc(N)nc2-c2ccc(OC)cc2O)c1`, in assay [1], the cell count turned out to be 664. The inhibition in assay [1] is -8.2% (inactive); in assay [3], -111% (inactive); in assay [7] it was 23.8% (inactive); in assay [8], 38% (inactive). In addition, in assay [2], the inhibition of aggregation was 5.1% (inactive). The nuclei count is 112% in assay [2] and 87.8% in assay [3]. Besides, the fluorescence slope in assay [4] was -0.427 (inactive). The NADPH fluorescence slope in assay [5] was -5.9e-05 (inactive). In addition, in assay [6], the slope was 0.00372 (inactive).
Consider `Cc1ccccc1-c1nc(CN2CCC(C(=O)NC3CCN(Cc4ccccc4)CC3)CC2)c(C)o1`, for which, in assay [1], the cell count worked out at 612. For the same compound, the inhibition in assay [1] was 3.7% (inactive); in assay [3], 13% (inactive); in assay [7], -19.2% (inactive); in assay [8], 78% (active). Also, the inhibition of aggregation in assay [2] is -89.7% (inactive). The results for the nuclei count in assay [2] and in assay [3] were 107% and 108%, respectively. In addition, in assay [4], the fluorescence slope is -0.561 (inactive). For the same compound, the NADPH fluorescence slope in assay [5] was -3e-05 (inactive). The slope in assay [6] was 0.0054 (inactive).
Regarding `COc1ccc(NC(=O)CN2CCCCC2)cc1`, in assay [1], the cell count stood at 494. Moreover, the inhibition was -1.5% (inactive) in assay [1], -23.4% (inactive) in assay [3], 3.07% (inactive) in assay [7] and 11.2% (inactive) in assay [8]. Besides, in assay [2], the inhibition of aggregation is 5.5% (inactive). In addition, the nuclei count is 110% in assay [2] and 121% in assay [3]. The fluorescence slope in assay [4] is -0.414 (inactive). In assay [5], the NADPH fluorescence slope is -2.7e-05 (inactive). In assay [6], the slope is 0.00355 (inactive).
On to `Cc1cnc(C(=O)OCC(=O)Nc2ccc(Oc3ccccc3)cc2)cn1`, for which the cell count in assay [1] was determined as 566. For the same compound, the inhibition was -16.3% (inactive) in assay [1], -1.5% (inactive) in assay [3], -29.5% (inactive) in assay [7] and -39.7% (inactive) in assay [8]. Besides, the inhibition of aggregation in assay [2] was -29.2% (inactive). Also, the nuclei count in assay [2] is 107%; in assay [3], 122%. In assay [4], the fluorescence slope is -0.367 (inactive). Also, the NADPH fluorescence slope in assay [5] was -8.3e-06 (inactive). Moreover, the slope in assay [6] is 0.00457 (inactive).
On to `Cc1ccc(/C=c2\sc3nc(-c4ccccc4Br)nn3c2=O)o1`, for which the cell count in assay [1] was 277. The inhibition in assay [1] was -5% (inactive); in assay [3], -9.5% (inactive); in assay [7], 12.3% (inactive); in assay [8], 18.9% (inactive). In addition, in assay [2], the inhibition of aggregation was 39.3% (active). Further, the nuclei count in assay [2] came out at 92.3%; in assay [3] it was 94.1%. In addition, the fluorescence slope in assay [4] is -0.577 (inactive). For the same compound, in assay [5], the NADPH fluorescence slope was -5.1e-05 (inactive). In addition, the slope in assay [6] is 0.00296 (inactive).
Regarding `O=C(CN1CCC(NC(=O)c2ccc(F)cc2)CC1)NCc1ccccc1F`, in assay [1], the cell count was 435. Further, the inhibition in assay [1] is 4.6% (inactive); in assay [3], -192% (inactive); in assay [7], 10.1% (inactive); in assay [8] it was 23.8% (inactive). Besides, the inhibition of aggregation in assay [2] was -0.1% (inactive). Further, the nuclei count in assay [2] came out at 101%; in assay [3], 110%. Further, the fluorescence slope in assay [4] was -0.438 (inactive). For the same compound, in assay [5], the NADPH fluorescence slope was -6.6e-06 (inactive). Moreover, the slope in assay [6] is 0.00564 (inactive).
As to `CN(Cc1ccccc1)Cc1nc2c(c(=O)n(C)c(=O)n2C)n1Cc1ccc(Cl)cc1`, in assay [1], the cell count amounted to 346. Besides, the inhibition in assay [1] was -7.7% (inactive); in assay [3], -32.1% (inactive); in assay [7] it was -1.93% (inactive); in assay [8] it was 2.58% (inactive). Besides, the inhibition of aggregation in assay [2] was 22.2% (inactive). Besides, the nuclei count in assay [2] is 72.4%; in assay [3], 161%. Moreover, in assay [4], the fluorescence slope was -0.612 (inactive). In addition, the NADPH fluorescence slope in assay [5] is -1.8e-05 (inactive). In addition, the slope in assay [6] is 0.00317 (inactive).
`COc1ccc(OC)c(NC(=O)CCN2CCC(C)CC2)c1`: the cell count in assay [1] came to 446. The inhibition in assay [1] is -6.2% (inactive); in assay [3], -120% (inactive); in assay [7] it was -15.8% (inactive); in assay [8] it was -0.553% (inactive). The inhibition of aggregation in assay [2] is 15.7% (inactive). In addition, the nuclei count was determined as 101% in assay [2] and 220% in assay [3]. The fluorescence slope in assay [4] is -0.59 (inactive). In assay [5], the NADPH fluorescence slope is -3.6e-05 (inactive). For the same compound, in assay [6], the slope is 0.00565 (inactive).
